Source: the supplement of paper PMC10849652
Targets with a hit are over-represented here; the source holds about 7,900 in all. About 0.6% of all pairs of compound and target were hits. Values without a mark were called inactive.

compound: CN1CC[C@H](c2c(O)cc(O)c3c(=O)cc(-c4ccccc4Cl)oc23)[C@H](O)C1 [alvocidib]; experiment: log2 fold change, soluble protein after heating vs DMSO (PISA); higher = thermal stabilisation; K562 cells, 10 uM, 30 min; active = over 0.2 and 3.5 SD of the protein, either way, in both replicates (recomputed)
In short: (§1)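 K562 cells at 2×10^6 cells/mL were treated with 10 μM compound for 30 min. Aliquots were heated for 3 min across 48°C-58°C, pooled, and extracted in PBS with 0.5% NP-40 at 4°C; soluble protein was the supernatant after 21,000xg for 90 min. Soluble protein was quantified by TMTpro 16plex LC-MS/MS with channel sums equalised, and reported as log2 fold change in thermal stability against DMSO controls, with values from duplicates.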

Chain of UniProt O15400 (O15400 whole entry, looked up): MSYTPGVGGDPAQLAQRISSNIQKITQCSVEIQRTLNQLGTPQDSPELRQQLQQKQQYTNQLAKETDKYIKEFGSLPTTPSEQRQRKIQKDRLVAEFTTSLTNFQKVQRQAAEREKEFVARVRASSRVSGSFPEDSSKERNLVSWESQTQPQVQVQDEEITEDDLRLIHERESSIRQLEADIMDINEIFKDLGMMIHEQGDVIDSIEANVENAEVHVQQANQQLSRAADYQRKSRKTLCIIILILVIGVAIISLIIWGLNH
Chain of UniProt Q9Y5J6 (Q9Y5J6 whole entry, looked up): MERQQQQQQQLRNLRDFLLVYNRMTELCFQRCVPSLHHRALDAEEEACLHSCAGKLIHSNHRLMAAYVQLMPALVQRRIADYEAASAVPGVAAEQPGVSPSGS
Chain of UniProt Q9BW92 (Q9BW92 whole entry, looked up): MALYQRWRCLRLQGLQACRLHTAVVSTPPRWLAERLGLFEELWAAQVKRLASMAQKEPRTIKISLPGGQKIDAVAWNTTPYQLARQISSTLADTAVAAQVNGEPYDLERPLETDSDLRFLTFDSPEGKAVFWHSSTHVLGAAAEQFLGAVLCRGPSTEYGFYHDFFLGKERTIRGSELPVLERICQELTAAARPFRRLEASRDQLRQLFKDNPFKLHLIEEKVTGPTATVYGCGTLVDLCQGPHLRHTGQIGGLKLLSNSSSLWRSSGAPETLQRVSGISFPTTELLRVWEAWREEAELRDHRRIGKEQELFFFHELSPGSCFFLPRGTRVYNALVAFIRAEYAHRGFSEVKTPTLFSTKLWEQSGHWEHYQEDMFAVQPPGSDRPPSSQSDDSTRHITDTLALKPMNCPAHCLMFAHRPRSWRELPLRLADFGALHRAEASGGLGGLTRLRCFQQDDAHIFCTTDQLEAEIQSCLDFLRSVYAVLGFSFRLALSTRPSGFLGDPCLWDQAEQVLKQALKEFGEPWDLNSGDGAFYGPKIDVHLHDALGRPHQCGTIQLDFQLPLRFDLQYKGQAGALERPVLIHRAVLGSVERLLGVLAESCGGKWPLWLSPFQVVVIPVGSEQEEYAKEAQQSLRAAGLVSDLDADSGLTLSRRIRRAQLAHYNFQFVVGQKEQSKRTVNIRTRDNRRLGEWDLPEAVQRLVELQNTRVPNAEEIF
Chain of UniProt Q12824 (Q12824 whole entry, looked up): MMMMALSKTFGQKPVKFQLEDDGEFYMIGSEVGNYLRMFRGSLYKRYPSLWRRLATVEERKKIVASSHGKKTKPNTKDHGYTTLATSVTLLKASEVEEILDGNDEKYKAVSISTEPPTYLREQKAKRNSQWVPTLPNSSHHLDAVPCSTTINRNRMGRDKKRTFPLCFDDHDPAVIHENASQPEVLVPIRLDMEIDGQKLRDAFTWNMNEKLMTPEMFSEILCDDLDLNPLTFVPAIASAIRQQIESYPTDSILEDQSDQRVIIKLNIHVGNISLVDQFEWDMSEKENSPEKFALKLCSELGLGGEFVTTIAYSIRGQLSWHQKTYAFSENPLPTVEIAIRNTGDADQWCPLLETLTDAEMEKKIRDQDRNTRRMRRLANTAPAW
Chain of UniProt Q9NS93 (Q9NS93 whole entry, looked up): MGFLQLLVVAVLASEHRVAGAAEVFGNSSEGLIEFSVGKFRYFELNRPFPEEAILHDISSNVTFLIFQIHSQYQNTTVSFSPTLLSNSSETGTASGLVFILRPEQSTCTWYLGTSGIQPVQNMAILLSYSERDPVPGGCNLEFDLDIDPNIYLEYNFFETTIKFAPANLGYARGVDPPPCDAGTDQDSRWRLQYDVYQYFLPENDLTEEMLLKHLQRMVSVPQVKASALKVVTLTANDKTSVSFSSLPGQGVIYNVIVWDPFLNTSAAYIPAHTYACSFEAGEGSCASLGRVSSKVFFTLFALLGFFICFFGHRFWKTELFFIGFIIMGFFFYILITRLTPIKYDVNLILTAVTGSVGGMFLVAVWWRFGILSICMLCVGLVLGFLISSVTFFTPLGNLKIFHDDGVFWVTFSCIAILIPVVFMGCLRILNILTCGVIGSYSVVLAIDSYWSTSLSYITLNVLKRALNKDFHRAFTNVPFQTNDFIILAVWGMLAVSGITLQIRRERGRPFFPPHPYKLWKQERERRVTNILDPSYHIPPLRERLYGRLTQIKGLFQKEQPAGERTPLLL
Chain of UniProt O95359 (O95359 whole entry, looked up): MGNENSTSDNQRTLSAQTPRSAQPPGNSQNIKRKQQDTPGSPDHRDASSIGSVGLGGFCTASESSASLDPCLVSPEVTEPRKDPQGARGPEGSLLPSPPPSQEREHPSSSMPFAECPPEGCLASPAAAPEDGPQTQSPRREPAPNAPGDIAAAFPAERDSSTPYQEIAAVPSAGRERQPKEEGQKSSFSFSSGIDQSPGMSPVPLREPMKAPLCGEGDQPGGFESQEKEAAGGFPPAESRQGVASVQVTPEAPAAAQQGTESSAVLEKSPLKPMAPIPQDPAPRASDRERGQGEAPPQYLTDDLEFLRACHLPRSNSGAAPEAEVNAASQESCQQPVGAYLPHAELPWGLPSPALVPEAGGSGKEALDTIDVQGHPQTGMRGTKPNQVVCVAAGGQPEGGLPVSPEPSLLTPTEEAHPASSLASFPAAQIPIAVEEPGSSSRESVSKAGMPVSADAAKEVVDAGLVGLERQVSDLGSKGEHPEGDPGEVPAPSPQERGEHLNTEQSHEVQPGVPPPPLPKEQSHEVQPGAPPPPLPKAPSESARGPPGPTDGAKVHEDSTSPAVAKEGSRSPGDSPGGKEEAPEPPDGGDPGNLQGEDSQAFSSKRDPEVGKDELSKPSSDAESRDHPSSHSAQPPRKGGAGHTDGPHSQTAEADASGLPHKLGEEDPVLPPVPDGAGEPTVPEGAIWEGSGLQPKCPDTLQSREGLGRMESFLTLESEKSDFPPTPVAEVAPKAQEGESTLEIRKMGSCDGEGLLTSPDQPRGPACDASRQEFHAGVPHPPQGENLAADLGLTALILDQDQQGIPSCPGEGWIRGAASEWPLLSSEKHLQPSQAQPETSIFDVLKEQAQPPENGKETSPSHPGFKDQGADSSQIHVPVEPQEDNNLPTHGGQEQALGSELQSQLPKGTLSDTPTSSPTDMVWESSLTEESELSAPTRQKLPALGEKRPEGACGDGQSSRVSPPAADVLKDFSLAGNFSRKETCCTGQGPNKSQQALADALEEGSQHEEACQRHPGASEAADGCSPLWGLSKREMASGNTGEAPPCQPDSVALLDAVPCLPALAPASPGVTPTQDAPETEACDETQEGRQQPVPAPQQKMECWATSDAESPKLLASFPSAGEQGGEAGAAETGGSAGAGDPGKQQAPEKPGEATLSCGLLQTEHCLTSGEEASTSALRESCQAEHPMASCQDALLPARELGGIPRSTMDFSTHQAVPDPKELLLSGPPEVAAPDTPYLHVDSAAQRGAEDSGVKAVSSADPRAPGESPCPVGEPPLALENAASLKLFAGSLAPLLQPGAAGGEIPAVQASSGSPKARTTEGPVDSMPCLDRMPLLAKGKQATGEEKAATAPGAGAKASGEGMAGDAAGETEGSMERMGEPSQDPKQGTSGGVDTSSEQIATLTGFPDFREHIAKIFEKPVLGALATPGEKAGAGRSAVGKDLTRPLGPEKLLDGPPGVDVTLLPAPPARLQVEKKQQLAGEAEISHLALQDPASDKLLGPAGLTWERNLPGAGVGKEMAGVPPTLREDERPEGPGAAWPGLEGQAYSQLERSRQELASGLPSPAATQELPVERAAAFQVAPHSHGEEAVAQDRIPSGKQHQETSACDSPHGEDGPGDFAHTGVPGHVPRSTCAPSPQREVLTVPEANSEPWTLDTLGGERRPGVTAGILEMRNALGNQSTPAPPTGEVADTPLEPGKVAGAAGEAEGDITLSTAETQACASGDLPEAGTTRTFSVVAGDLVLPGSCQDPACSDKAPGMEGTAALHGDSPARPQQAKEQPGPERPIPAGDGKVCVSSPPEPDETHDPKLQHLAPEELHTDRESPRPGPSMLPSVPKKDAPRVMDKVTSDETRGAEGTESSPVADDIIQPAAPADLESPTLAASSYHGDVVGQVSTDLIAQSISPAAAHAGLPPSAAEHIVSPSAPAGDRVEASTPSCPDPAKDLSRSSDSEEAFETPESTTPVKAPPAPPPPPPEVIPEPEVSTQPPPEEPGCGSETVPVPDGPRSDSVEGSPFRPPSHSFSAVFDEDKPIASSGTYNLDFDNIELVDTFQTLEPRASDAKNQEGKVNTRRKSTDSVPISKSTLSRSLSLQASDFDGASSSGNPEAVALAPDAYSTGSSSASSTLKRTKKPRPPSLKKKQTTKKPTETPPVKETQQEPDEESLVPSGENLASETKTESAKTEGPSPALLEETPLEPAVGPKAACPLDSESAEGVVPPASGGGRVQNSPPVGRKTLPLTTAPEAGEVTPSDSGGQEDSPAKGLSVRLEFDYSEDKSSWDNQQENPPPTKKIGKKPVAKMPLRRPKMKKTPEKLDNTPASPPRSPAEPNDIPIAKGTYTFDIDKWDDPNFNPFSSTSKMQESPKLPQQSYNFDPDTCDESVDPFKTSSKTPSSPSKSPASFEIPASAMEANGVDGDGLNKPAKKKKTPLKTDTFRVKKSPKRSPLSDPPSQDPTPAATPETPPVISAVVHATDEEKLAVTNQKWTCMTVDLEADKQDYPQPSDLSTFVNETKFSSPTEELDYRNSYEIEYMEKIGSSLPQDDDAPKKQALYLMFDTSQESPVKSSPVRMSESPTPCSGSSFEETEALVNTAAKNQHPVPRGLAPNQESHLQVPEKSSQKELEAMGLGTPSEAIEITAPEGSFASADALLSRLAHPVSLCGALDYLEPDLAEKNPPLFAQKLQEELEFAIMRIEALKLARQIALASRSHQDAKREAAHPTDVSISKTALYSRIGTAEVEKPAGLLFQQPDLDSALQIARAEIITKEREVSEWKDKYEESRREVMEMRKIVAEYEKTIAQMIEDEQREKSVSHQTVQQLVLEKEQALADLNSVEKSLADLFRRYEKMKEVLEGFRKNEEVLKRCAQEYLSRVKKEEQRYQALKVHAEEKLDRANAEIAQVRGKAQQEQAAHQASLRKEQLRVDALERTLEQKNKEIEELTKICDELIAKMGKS
Chain of UniProt Q8N5G0 (Q8N5G0 whole entry, looked up): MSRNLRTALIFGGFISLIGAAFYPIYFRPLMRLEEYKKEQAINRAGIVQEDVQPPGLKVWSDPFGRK

| Target | log2 fold change |
| --- | --- |
| SLC44A2 isoform 2 (UniProt Q8IWA5) | -0.051 |
| STK38L (UniProt Q9Y2H1) | -0.087 |
| SLC35F6 (UniProt Q8N357) | -0.002 |
| SLC27A1 (UniProt Q6PCB7) | -0.203 |
| SRSF6 (UniProt Q13247) | 0.054 |
| TATDN2 (UniProt Q93075) | -0.136 |
| TENT5C (UniProt Q5VWP2) | 0.115 |
| TMBIM1 (UniProt Q969X1) | 0.207 |
| SNRNP40 (UniProt Q96DI7) | 0.143 |
| SPART (UniProt Q8N0X7) | -0.063 |
| SRSF4 (UniProt Q08170) | 0.135 |
| SMDT1 (UniProt Q9H4I9) | -0.005 |
| SNX1 (UniProt Q13596) | -0.084 |
| THADA (UniProt Q6YHU6) | -0.095 |
| SMARCB1 (UniProt Q12824) | -0.106 |
| TACC2 (UniProt O95359) | -0.084 |
| SRFBP1 (UniProt Q8NEF9) | 0.096 |
| SYNE1 (UniProt Q8NF91) | 0.011 |
| STARD3 (UniProt Q14849) | 0.035 |

| Target | log2 fold change |
| --- | --- |
| SNX15 (UniProt Q9NRS6) | 0.133 |
| SRCAP (UniProt Q6ZRS2) | -0.279 |
| THYN1 (UniProt Q9P016) | -0.008 |
| SURF2 (UniProt Q15527) | 0 |
| TANGO6 (UniProt Q9C0B7) | -0.084 |
| SPCS2 (UniProt Q15005) | -0.058 |
| STAM2 (UniProt O75886) | -0.097 |
| SP100 isoform 4 (UniProt P23497) | -0.117 |
| TM7SF3 (UniProt Q9NS93) | 0.068 |
| TIMM10B (UniProt Q9Y5J6) | -0.022 |
| TLK1 (UniProt Q9UKI8) | -0.022 |
| SLC30A7 (UniProt Q8NEW0) | -0.105 |
| TAF6L (UniProt Q9Y6J9) | -0.055 |
| SLC35B1 isoform 2 (UniProt P78383) | 0.031 |
| STX7 (UniProt O15400) | -0.001 |
| TARS2 (UniProt Q9BW92) | -0.041 |
| SUPT5H (UniProt O00267) | -0.075 |
| SMIM20 isoform 2 (UniProt Q8N5G0) | -0.024 |
| TANK (UniProt Q92844) | 0.081 |

compound: CN1CCc2c(c3ccccc3n2Cc2ccc(C(=O)NO)cc2)C1 [Tubastatin A]; experiment: as above
In short: as §1

| Target | log2 fold change |
| --- | --- |
| SLC44A2 isoform 2 (UniProt Q8IWA5) | -0.053 |
| STK38L (UniProt Q9Y2H1) | -0.067 |
| SLC35F6 (UniProt Q8N357) | -0.05 |
| SLC27A1 (UniProt Q6PCB7) | -0.252 |
| SRSF6 (UniProt Q13247) | 0.092 |
| TATDN2 (UniProt Q93075) | -0.094 |
| TENT5C (UniProt Q5VWP2) | 0.004 |
| TMBIM1 (UniProt Q969X1) | 0.002 |
| SNRNP40 (UniProt Q96DI7) | -0.092 |
| SPART (UniProt Q8N0X7) | -0.05 |
| SRSF4 (UniProt Q08170) | 0.17 |
| SMDT1 (UniProt Q9H4I9) | 0.035 |
| SNX1 (UniProt Q13596) | -0.021 |
| THADA (UniProt Q6YHU6) | 0.073 |
| SMARCB1 (UniProt Q12824) | 0.016 |
| TACC2 (UniProt O95359) | -0.041 |
| SRFBP1 (UniProt Q8NEF9) | 0.084 |
| SYNE1 (UniProt Q8NF91) | 0.193 |
| STARD3 (UniProt Q14849) | 0.013 |

| Target | log2 fold change |
| --- | --- |
| SNX15 (UniProt Q9NRS6) | 0.045 |
| SRCAP (UniProt Q6ZRS2) | -0.486 (active) |
| THYN1 (UniProt Q9P016) | -0.006 |
| SURF2 (UniProt Q15527) | 0.066 |
| TANGO6 (UniProt Q9C0B7) | 0.116 |
| SPCS2 (UniProt Q15005) | -0.026 |
| STAM2 (UniProt O75886) | -0.014 |
| SP100 isoform 4 (UniProt P23497) | -0.015 |
| TM7SF3 (UniProt Q9NS93) | -0.082 |
| TIMM10B (UniProt Q9Y5J6) | 0.109 |
| TLK1 (UniProt Q9UKI8) | 0.036 |
| SLC30A7 (UniProt Q8NEW0) | -0.107 |
| TAF6L (UniProt Q9Y6J9) | -0.012 |
| SLC35B1 isoform 2 (UniProt P78383) | 0.037 |
| STX7 (UniProt O15400) | -0.036 |
| TARS2 (UniProt Q9BW92) | -0.357 (active) |
| SUPT5H (UniProt O00267) | 0.007 |
| SMIM20 isoform 2 (UniProt Q8N5G0) | -0.013 |
| TANK (UniProt Q92844) | 0.03 |
